The list is not random: actives were taken first. Their share in the collection is about 19%.
TDP1 cell CPT = DT40-hTDP1 cell growth loss with CPT; chicken DT40 Tdp1-/-;hTDP1 cells + 20 nM CPT, ATP luminescence, 48 h; Potency, µM (top dose mostly 46.2 µM), without a hit: top-dose activity change, negative = growth inhibition, most hits filed as inhibitors; 420,000 tested, 12% active; also: potency is read from the fitted curve at half-maximal effect; % is scaled to controls: 0 for no effect and ±100 for the full control effect; nearly all actives have a fitted effect of over 55% in size
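Cell growth measured by CellTiter-Glo luminescence after a minimum 48 h, 37 C compound exposure with 20 nM CPT in Tdp1-knockout DT40 cells stably expressing hTDP1, seeded 400/well; qHTS titration format.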
TGFb SMAD3 inh = inhibitors of TGF-b signaling. HepG2 CAGA-GFP TGF-b/SMAD3 reporter, GFP fluorescence, 18 h; TGF-beta stimulated, 500 pg/mL final. Potency, µM (doses to about 46.1 µM), for inactives: at the highest dose activity, negative = inhibition, usual class: inhibitors. 410,000 tested, 1.2% active; also: potency is read from the fitted curve at half-maximal effect; % is scaled to controls: 0 for no effect and ±100 for the full control effect; nearly all actives have a fitted effect of over 65% in size
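First, reporter cells (HEPG2 CAGA-GFP) rested 2 h at 37 degrees C. Next, compounds were pinned in and TGF-beta added to 500 pg/mL final. After 18 h, GFP was imaged per cell and summed per well.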
TDP1 inh = TDP1 (human) enzyme inhibition; Q9NUW8; recombinant TDP1, AlphaScreen DNA substrate cleavage; Potency, µM (series often up to 130 µM), for the others: top-dose activity change, negative = inhibition, actives largely listed as inhibitors; 350,000 tested, 0.28% active; also: potency is read from the fitted curve at half-maximal effect; % is scaled to controls: 0 for no effect and ±100 for the full control effect; nearly all actives have a fitted effect of over 40% in size
Target sequence (Q9NUW8 whole entry, looked up): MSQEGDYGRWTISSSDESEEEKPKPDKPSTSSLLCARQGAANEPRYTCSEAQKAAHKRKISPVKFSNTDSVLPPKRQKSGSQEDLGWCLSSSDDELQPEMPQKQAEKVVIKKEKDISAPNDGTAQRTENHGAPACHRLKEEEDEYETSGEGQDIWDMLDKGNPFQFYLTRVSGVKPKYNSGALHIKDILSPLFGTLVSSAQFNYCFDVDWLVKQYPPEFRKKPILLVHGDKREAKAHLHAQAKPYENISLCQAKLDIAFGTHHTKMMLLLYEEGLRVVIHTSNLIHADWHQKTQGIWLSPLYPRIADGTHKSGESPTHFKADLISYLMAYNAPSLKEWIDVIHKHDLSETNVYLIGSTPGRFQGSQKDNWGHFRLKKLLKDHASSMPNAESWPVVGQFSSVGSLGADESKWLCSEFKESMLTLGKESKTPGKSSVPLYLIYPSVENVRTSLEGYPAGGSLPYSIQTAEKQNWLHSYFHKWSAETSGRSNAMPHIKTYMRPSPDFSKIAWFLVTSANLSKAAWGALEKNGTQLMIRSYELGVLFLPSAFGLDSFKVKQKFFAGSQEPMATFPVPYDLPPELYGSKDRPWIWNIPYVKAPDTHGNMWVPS
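Signal: AlphaScreen proximity between streptavidin donor and anti-FITC acceptor beads on intact substrate. Reaction: Tdp1 1 nM, substrate 15 nM final, 5 min RT after 15 min compound preincubation.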
HepG2 viability = kills HepG2 cells in TGF-b inhibitor counter-screen; HepG2 CAGA-GFP viability, ATP luminescence, 18 h; Potency, µM (doses to about 46.1 µM), without a hit: top-dose activity change, negative = cytotoxicity, usual class: cytotoxic; 410,000 tested, 0.76% active; also: potency is read from the fitted curve at half-maximal effect
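CellTiter-Glo luminescence gave cytotoxicity after 18 hours at 37 degrees C. The cells were HepG2 CAGA-GFP in 1% FBS DMEM, stimulated with 500 pg/mL TGF-beta after compound addition. %Activity was normalised to no-cell wells (complete cell-killing) and DMSO (no toxicity), and curves were fitted and classified.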
TDP1 cell noCPT = qHTS for Inhibitors of human tyrosyl-DNA phosphodiesterase 1 (TDP1): qHTS in cells in absence of CPT; DT40 Tdp1-/- hTDP1 cells, no CPT, ATP luminescence, 48 h; Potency, µM (doses to about 46.2 µM), inactives show top-dose activity change, negative = growth inhibition, most hits filed as inhibitors; 420,000 tested, 15% active; AID 686978, 2013; also: potency is read from the fitted curve at half-maximal effect; % is scaled to controls: 0 for no effect and ±100 for the full control effect; nearly all actives have a fitted effect of over 55% in size
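No-CPT arm: Tdp1-/-;hTDP1 DT40 cells (400/well) plus compounds, incubated ≥48 hr at 37 °C. Readout CellTiter-Glo luminescence.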
IL1B secr inh = inflammasome signaling inhibition, IL-1 beta readout; THP-1 LPS/ATP IL-1B secretion, AlphaLISA, 16 h; stronger effect = lower value; activity change, % at 57.5 µM; 360,000 tested, 4.7% active; AID 743279; in the data active = activity change below about -50%; inconclusive = mostly about -30% to -49%; also: % is scaled to controls: 0 for no effect and ±100 for the full control effect
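THP-1 cells pretreated 1 hr with compounds (up to 57.5 uM final), then stimulated with LPS (250 ng/mL final) plus ATP (1.25 mM final); secreted IL-1B measured by AlphaLISA after 16 hr, decreased signal indicating inhibition.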
* marks the source's active call; other numbers are inactive results. Unless noted, calls follow the shape of the dose curve; as a rule, active = well fitted curve in the direction sought with a large enough effect; inconclusive = small, poorly fitted or top-dose-only effect, or another doubt; inactive = no such curve, though single readings can be large; an effect the other way counts as inactive or inconclusive.

Results for COc1ccc(C(C)NC(=O)c2ccc(Cl)cc2)cc1OC (centres undefined) ?
TDP1 cell CPT: -4.1%; TGFb SMAD3 inh: -2.3%; TDP1 inh: 0.6%; HepG2 viability: 3.2%; TDP1 cell noCPT: inconclusive; IL1B secr inh: 0.0

Results for CCOC(=O)c1c(NC(=O)c2ccco2)sc(C(=O)N2CCCC2)c1C ?
TDP1 cell CPT: inconclusive; TGFb SMAD3 inh: -10.5%; TDP1 inh: -2.3%; HepG2 viability: -1.4%; TDP1 cell noCPT: inconclusive; IL1B secr inh: -13.2

Results for Cc1ccc(C(=O)OCC(=O)c2c[nH]c3ccccc23)cc1S(=O)(=O)N1CCCCC1 ?
TDP1 cell CPT: 23.1µM*; TGFb SMAD3 inh: 5.9%; TDP1 inh: -4.3%; HepG2 viability: -27.6%; TDP1 cell noCPT: 18.4µM*; IL1B secr inh: 19.1

How did Cc1ccc2nc(-c3ccc(NC(=O)c4ccc(S(C)(=O)=O)cc4)cc3)sc2c1 do in these assays?
TDP1 cell CPT: 20.6µM*; TGFb SMAD3 inh: 2.7%; TDP1 inh: 0.0%; HepG2 viability: 3.4%; TDP1 cell noCPT: inconclusive

Results for O=[N+]([O-])c1cc([N+](=O)[O-])c2c(=Nc3ccccc3)n(-c3ccccc3)n(O)c2c1 ?
TDP1 cell CPT: 3.26µM*; TGFb SMAD3 inh: inconclusive; TDP1 inh: 8.9%; HepG2 viability: -17.0%; TDP1 cell noCPT: 10.3µM*; IL1B secr inh: -25.0

What do the screens show for `NC(=O)c1c(NC(=O)COC(=O)c2ccc(O)c(Cl)c2)sc2c1CCCC2`?
TDP1 cell CPT: 25.9µM*; TGFb SMAD3 inh: 0.0%; TDP1 inh: -5.9%; HepG2 viability: 1.0%; TDP1 cell noCPT: inconclusive; IL1B secr inh: 55.2

What do the screens show for `CCOC(=O)C1CCCN(C(=O)c2cccc(S(=O)(=O)N3CCCC3)c2)C1` (centres undefined)?
TDP1 cell CPT: -19.5%; TGFb SMAD3 inh: 24.5%; TDP1 inh: 0.6%; HepG2 viability: -7.6%; TDP1 cell noCPT: -32.6%; IL1B secr inh: 2.1

What do the screens show for `CCOC(=O)C1C(=O)C=C(c2cccs2)CC1c1ccccc1C` (centres undefined)?
TDP1 cell CPT: inconclusive; TGFb SMAD3 inh: 9.3%; TDP1 inh: 0.0%; HepG2 viability: 2.9%; TDP1 cell noCPT: inconclusive; IL1B secr inh: 1.7

Results for CSc1cccc(NC(N)=S)c1 ?
TDP1 cell CPT: -24.0%; TGFb SMAD3 inh: -14.6%; TDP1 inh: 4.1%; HepG2 viability: -6.3%; TDP1 cell noCPT: inconclusive; IL1B secr inh: -14.1

How did CC1(C)CC(=O)C(C2(O)C(=O)Nc3ccccc32)CO1 (centres undefined) do in these assays?
TDP1 cell CPT: 18.6%; TGFb SMAD3 inh: 0.9%; TDP1 inh: -6.0%; HepG2 viability: -0.6%; TDP1 cell noCPT: -11.1%; IL1B secr inh: 5.7

What do the screens show for `COc1ccc(-c2cc(C(=O)Nc3ccc(C(N)=O)cc3)c3ccccc3n2)cc1`?
TDP1 cell CPT: 8.2µM*; TGFb SMAD3 inh: -2.7%; TDP1 inh: 7.4%; HepG2 viability: -13.4%; TDP1 cell noCPT: 6.51µM*

Results for O=C1CCCc2ccccc2N1Cc1ccc(F)cc1 ?
TDP1 cell CPT: 11.6µM*; TGFb SMAD3 inh: -21.2%; TDP1 inh: 1.2%; HepG2 viability: -0.3%; TDP1 cell noCPT: inconclusive; IL1B secr inh: 3.7

What do the screens show for `COc1ccc(S(=O)(=O)Nc2cc3[nH]c(=O)oc3cc2C)cc1`?
TDP1 cell CPT: inconclusive; TGFb SMAD3 inh: -0.8%; HepG2 viability: -7.9%; TDP1 cell noCPT: inconclusive; IL1B secr inh: 18.7

Results for c1ncc(-c2ccoc2)c(NC2CC2)n1 ?
TDP1 cell CPT: -26.7%; TDP1 cell noCPT: -8.6%

Results for CCn1ncc(Cl)c1C(=O)NC(=S)Nc1ccccc1Br ?
TDP1 cell CPT: 1.7%; TGFb SMAD3 inh: -0.2%; TDP1 inh: 3.6%; HepG2 viability: -13.5%; TDP1 cell noCPT: -21.6%; IL1B secr inh: -85.2*

How did Cc1cc([N+](=O)[O-])ccc1-c1ccc(C2Nc3ccccc3C(=O)N2O)o1 (centres undefined) do in these assays?
TDP1 cell CPT: 23.1µM*; TGFb SMAD3 inh: -1.1%; TDP1 inh: 13.9%; HepG2 viability: -36.0%; TDP1 cell noCPT: 23.1µM*; IL1B secr inh: 57.8

Results for CC(C)c1ccc(OCC(=O)Nc2c3c(nn2C(C)(C)C)CS(=O)(=O)C3)cc1 ?
TDP1 cell CPT: 11.6µM*; TGFb SMAD3 inh: 8.8%; HepG2 viability: -0.4%; TDP1 cell noCPT: inconclusive; IL1B secr inh: -11.9

What do the screens show for `COc1ccc(C(=O)Nc2ccc(S(=O)(=O)Nc3nccc(C)n3)cc2)cc1[N+](=O)[O-]`?
TDP1 cell CPT: 2.9%; TGFb SMAD3 inh: 12.3%; HepG2 viability: -3.6%; TDP1 cell noCPT: 5.6%; IL1B secr inh: 13.7

Results for O=C(c1c[nH]c2ccccc12)C(Cl)c1ccccc1 (centres undefined) ?
TDP1 cell CPT: 23.1µM*; TGFb SMAD3 inh: inconclusive; HepG2 viability: -1.2%; TDP1 cell noCPT: 20.6µM*; IL1B secr inh: -73.4*

How did O=C(CN1C(=O)C(c2ccc(F)cc2)=NC12CCCC2)Nc1ccc(F)cc1 do in these assays?
TDP1 cell CPT: 8.2µM*; TGFb SMAD3 inh: -2.8%; TDP1 inh: -1.2%; HepG2 viability: 0.5%; TDP1 cell noCPT: 5.8µM*; IL1B secr inh: -20.0

What do the screens show for `Cc1ccc(-c2nc(=S)c3c(n2Cc2ccco2)CC(C)(C)OC3)cc1`?
TDP1 cell CPT: 16.4µM*; TGFb SMAD3 inh: 1.0%; TDP1 inh: 0.0%; HepG2 viability: -18.6%; TDP1 cell noCPT: 23.1µM*; IL1B secr inh: 9.9

Results for CC(=O)Nc1ccc(C)cc1 ?
TDP1 cell CPT: -4.6%; TGFb SMAD3 inh: -9.4%; TDP1 inh: 0.4%; HepG2 viability: -1.4%; TDP1 cell noCPT: -6.2%; IL1B secr inh: 9.4

What do the screens show for `COc1ccc(C)cc1NC(=O)CN1C(=O)CCc2cc(S(=O)(=O)N3CCOCC3)ccc21`?
TDP1 cell CPT: 2.5%; TGFb SMAD3 inh: -26.7%; TDP1 inh: 8.8%; HepG2 viability: 5.7%; TDP1 cell noCPT: -3.7%

Screening data (PubChem)
